Inconclusive results are not listed. Unmarked numbers belong to inactive results. Activity calls are given as the source filed them. Calls follow the shape of the dose curve; as a rule, active = well fitted inhibition curve with a large enough effect in the repeat runs; inconclusive = weak or mixed curves; inactive = flat fitted curve, though single readings scatter.
Biological target: Luciferin 4-monooxygenase (Photinus pyralis) (UniProt P08659)
Assay: qHTS assay to identify small molecule inhibitors of firefly luciferase (AID 1224835); also: nearly all actives have a fitted effect of over 25% in size
Details: purified P. pyralis luciferase, luminescence inhibition; series mostly up to 115 µM; activity change, negative = inhibition: at the top concentration
Source text: U.S. Tox21 Program National Center for Advancing Translational Sciences [NCATS] NIH Chemical Genomics Center [NCGC] U.S. Environmental Protection Agency [EPA] National Institutes of Environmental Health Sciences [NIEHS] National Toxicology Program [NTP] U.S. Food and Drug Administration [FDA] Tox21 Assay Overview: Firefly (Photinus pyralis) luciferase is one of the most commonly used transcriptional reporters. Firefly luciferase reporter-gene assays are generally considered one of the most sensitive assay types (Wood, 1995; Wood, 1998). However, it was initially observed, in 1991, by Thompson et al., that compounds that resemble the substrates of firefly luciferase (FLuc) can act as competitive inhibitors of the enzyme, and that these compounds, upon interaction with luciferase in the cell, can actually stabilize the protein and increase its half-life. Previous profiling work by other groups to determine the prevalence of compounds that affect FLuc enzymatic activity (PubChem AID 411) identified that ~3% of the MLSMR library (then at ~72K) inhibited FLuc. […] Thus the Tox21 10K library is profiled for activity against FLuc using a biochemical assay of purified FLuc and KM concentrations of FLuc substrates (D-luciferin and ATP).
These assay plates were then treated with 23nL of compound or DMSO using a Kalypsys pin tool, which allows for delivery of a 6-point interplate titration of each compound to the assay plate (quantitative HTS.) 1 uL of firefly luciferase mix (containing 50 mM Tris acetate, pH 7.6, 0.04 uM P. pyralis luciferase, 0.01% Tween, 0.05% BSA and dH2O) was then delivered by FRD to each well. Luciferase activity was then measured using a ViewLux CCD imager.
% is scaled to controls: 0 for no effect and ±100 for the full control effect; potency is read from the fitted curve at half-maximal effect.

Chain of Luciferin 4-monooxygenase (Photinus pyralis) (P08659 whole entry, looked up): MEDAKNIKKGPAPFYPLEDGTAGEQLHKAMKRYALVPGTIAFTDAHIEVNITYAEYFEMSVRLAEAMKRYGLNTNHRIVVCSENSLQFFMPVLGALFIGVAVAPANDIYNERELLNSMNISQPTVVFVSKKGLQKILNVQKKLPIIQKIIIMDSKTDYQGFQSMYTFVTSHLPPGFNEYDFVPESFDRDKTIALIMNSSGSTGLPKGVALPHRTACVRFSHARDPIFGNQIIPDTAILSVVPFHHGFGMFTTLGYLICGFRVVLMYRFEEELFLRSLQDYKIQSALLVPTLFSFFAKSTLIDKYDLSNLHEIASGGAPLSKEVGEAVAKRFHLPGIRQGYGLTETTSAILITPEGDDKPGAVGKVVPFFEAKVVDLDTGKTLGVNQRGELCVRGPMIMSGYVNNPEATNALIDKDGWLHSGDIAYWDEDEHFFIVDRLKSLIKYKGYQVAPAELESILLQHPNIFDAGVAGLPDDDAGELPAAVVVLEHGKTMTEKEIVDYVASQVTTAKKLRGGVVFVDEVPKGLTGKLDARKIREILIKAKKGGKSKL

In order of rising “activity change, negative = inhibition” value:
1. Cc1cc(-c2ccccc2)nnc1NCCN1CCOCC1  -7.91% [at 52.9 µM]
2. CCNC(=O)NCc1cccc(Cl)c1  -4.08% [at 52.9 µM]
3. CCC(=O)c1c(O)cc(O)cc1O  -3.57% [at 52.9 µM]
4. OCC(O)CN1CCN(c2ccccc2)CC1 (stereo not given)  -2.62% [at 52.9 µM]
5. Cc1c(NC(=O)c2cccnc2)c(=O)n(-c2ccccc2)n1C  0.04% [at 52.9 µM]
6. N#CCC(=O)NN  0.0665% [at 52.9 µM]
7. CCC[C@@H]1C[C@@H](C(=O)N[C@@H]([C@H]2O[C@H](SC)[C@H](O)[C@@H](O)[C@H]2O)[C@@H](C)O)N(C)C1  0.44% [at 52.9 µM]
8. COc1c2occc2c(OC)c2c(=O)cc(C)oc12  0.637% [at 52.9 µM]
9. Cc1ncc([N+](=O)[O-])n1CC(C)O (stereo not given)  0.707% [at 52.9 µM]
10. CN(C)CCOC(=O)C(c1ccccc1)C1(O)CCCC1 (stereo not given)  1.63% [at 52.9 µM]
11. O=C(Cn1ccnc1[N+](=O)[O-])NCc1ccccc1  2.17% [at 52.9 µM]
12. O=C(NCN1CCOCC1)c1cnccn1  3.45% [at 52.9 µM]
13. OC1(c2ccc(Cl)cc2)CCNCC1  7.35% [at 52.9 µM]

In order of falling “activity change, negative = inhibition” value:
1. O=C1CCC(=O)N1Cl  4.32%
2. CCCCCCCCCOC(=O)c1ccccc1C(=O)OCCCCCCCCC  4.14%
3. OCC1CCC(CO)CC1 (stereo not given)  3.41%
4. O=C(Cl)c1ccccc1[N+](=O)[O-]  3.15%
5. CCc1occc(=O)c1O  2.86%
6. C=C(C)[C@@H]1CC=C(C)C(=O)C1  2.3%
7. C[C@@H](O)C(=O)O  2.04%
8. Cc1ccc(C(C)NC(=O)[C@@H](NC(=O)OC(C)C)C(C)C)cc1 (stereo not given in full)  1.71%
9. CC(=O)C(C)O (stereo not given)  1.57%
10. c1ccc2cnccc2c1  1.49%
11. CC(C)(CO)C(O)C(=O)NCCCO (stereo not given)  1.04%
12. C=Cc1ccc(C(C)(C)C)cc1  1.04%
13. CC(O)COC(C)(C)C (stereo not given)  0.559%
14. Cc1cc(C)c(C(=O)O)c(C)c1  0.548%
15. C=CC/C=C/C  0.473%
16. C/C(CC(C)C)=N\O  -0.117%
17. CC(S)C(C)S (stereo not given)  -0.147%
18. OCC1(CO)COCOC1  -0.584%
19. c1ccc(-c2nn[nH]n2)cc1  -2.45%
20. Cc1cccc(Cl)c1  -2.88%
21. OC[C@@H](O)C(O)[C@@H](O)CO (stereo not given in full)  -3.05%
22. CCC(C)OC(C)CC (stereo not given)  -4.64%

In order of rising activity change, negative = inhibition:
1. CCCCCCCCCCCCCCCCCCOCCO  -2.69% [at 23.6 µM]
2. CN1C[C@@H]2C[C@H]1CN2c1cc2c(cc1F)c(=O)c(C(=O)O)cn2C1CC1  0.0867% [at 23.6 µM]

C/C=C(\C)C(=O)OCCc1ccccc1 was tested, and the Potency was 7.1 µM (active).

In order of falling activity change, negative = inhibition:
1. CCn1cc(C(=O)O)c(=O)c2cnc(N3CCCC3)nc21  2.85% [at 10.5 µM]
2. O=S(=O)(O)c1ccc2c(N=Nc3ccc(S(=O)(=O)O)c4ccccc34)c(O)c(S(=O)(=O)O)cc2c1  -3.96% [at 10.5 µM]
